# Reference: ChEMBL document CHEMBL3988442, “University of Dundee, Small-Polar-MMV Screening Library” (2021)
# For some of these results: Results with a measured potency or affinity are listed apart.
# Assays:
# Set-up in all cases: scale not given: direction of the effect not stated beside the values
# [1] = target: Protein translocase subunit SecA (Escherichia coli (strain K12)) (UniProt P10408); test: Assay to Identify E. coli SecA ATPase Inhibitors; assay type: functional; conditions: 30 µM
# [2] = target: T1, Ubiquitin-activating enzyme e1, putative (Leishmania donovani (strain BPK282A1)) (UniProt E9BSI1); test: Leishmania donovani Ubiquitin Activating Enzyme (LdE1); assay type: functional; conditions: 30 µM
# T1 sequence (whole entry): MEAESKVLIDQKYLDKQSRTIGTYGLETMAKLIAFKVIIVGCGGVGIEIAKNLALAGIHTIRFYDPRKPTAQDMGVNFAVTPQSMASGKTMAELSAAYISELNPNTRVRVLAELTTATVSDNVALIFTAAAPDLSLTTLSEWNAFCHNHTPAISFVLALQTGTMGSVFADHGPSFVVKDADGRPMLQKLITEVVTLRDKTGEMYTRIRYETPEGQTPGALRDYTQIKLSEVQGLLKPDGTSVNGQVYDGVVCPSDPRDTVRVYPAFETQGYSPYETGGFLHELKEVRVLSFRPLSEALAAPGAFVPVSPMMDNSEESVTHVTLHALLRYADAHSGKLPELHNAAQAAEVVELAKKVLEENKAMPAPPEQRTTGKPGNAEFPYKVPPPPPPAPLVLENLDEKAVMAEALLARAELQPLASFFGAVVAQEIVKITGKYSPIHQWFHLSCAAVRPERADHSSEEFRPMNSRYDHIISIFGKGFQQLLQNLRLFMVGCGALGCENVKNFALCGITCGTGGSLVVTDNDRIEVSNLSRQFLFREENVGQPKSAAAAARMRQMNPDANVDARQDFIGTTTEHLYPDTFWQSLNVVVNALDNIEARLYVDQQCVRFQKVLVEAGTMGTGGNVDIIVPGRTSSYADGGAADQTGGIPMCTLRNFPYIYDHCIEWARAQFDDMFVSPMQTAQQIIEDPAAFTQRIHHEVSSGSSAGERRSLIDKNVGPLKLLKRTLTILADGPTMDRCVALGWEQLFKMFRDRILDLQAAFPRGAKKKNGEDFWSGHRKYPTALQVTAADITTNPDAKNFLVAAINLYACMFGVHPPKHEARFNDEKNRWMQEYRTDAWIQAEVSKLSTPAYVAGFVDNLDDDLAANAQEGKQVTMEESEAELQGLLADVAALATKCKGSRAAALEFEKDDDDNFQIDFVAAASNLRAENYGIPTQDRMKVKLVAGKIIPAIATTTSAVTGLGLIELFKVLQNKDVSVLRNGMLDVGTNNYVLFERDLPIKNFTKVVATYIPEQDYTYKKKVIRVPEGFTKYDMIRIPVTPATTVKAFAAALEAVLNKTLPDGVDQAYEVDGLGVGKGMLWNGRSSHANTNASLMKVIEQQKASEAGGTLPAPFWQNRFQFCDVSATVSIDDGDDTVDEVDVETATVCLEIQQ
# [3] = target: AMP-activated protein kinase, AMPK (Homo sapiens) (UniProt P54646+O43741+P54619+Q9UGJ0+Q9Y478+Q13131+Q9UGI9); test: AMP-dependent Kinase enzyme assay. An in vitro enzyme assay that detects ADP turnover that is directly proportional to AMPK activity. This uses naive AMPK that is activated during the assay with MK-8722; assay type: functional; conditions: 30 µM
# [4] = target: Sialic acid-binding Ig-like lectin 9 (Homo sapiens) (UniProt Q9Y336); test: Hs-Siglec9 ALPHAscreen SOP 20170721; conditions: 10 µM
# Trypanosoma cruzi = test: Trypanosoma cruzi phosphomannomutase and mannose-1-phosphate guanylyltransferase assay; assay type: functional; conditions: 10 µM
# [5] = target: T2, Arginase-2, mitochondrial (Homo sapiens) (UniProt P78540); test: in vitro enzyme assay to detect the production of urea directly proportional to the activity of Arginase II; assay type: functional; conditions: 33.3 µM; also: in the data most compounds retested in dose-response had high values
# T2 sequence (whole entry): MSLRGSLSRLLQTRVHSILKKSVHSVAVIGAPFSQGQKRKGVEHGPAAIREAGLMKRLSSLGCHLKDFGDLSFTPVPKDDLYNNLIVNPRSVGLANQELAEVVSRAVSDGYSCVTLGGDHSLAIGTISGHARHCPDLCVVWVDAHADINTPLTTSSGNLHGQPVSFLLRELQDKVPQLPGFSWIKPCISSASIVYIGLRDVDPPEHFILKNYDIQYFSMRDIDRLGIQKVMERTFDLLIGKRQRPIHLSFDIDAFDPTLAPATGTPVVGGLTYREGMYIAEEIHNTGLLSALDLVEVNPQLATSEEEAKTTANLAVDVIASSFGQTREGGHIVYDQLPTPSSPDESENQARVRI
# [6] = target: T3, Proteasome subunit beta (Trypanosoma cruzi) (UniProt O96673); test: Trypanosoma cruzi proteasome chymotrypsin-like activity (TcProtChymo) assay.; also: in the data most compounds retested in dose-response had high values; assay type: functional; conditions: 9.37 µM
# T3 sequence (whole entry): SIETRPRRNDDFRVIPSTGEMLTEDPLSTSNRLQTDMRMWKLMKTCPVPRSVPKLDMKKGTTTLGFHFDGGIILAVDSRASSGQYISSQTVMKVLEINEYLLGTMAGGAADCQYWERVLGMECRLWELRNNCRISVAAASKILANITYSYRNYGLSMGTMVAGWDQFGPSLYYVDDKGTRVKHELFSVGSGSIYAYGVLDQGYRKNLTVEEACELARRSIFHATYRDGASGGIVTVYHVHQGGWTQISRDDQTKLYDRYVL
# Homo sapiens = species: Homo sapiens; test: To identify inhibition of the IFN signalling (Jak-Stat) pathway via expression of an eGFP reporter gene under the control of an IFN-stimulated response element (ISRE) containing MxA promoter.; assay type: functional; conditions: 30 µM
# [7] = target: T4, Tyrosyl-tRNA synthetase, putative (Trypanosoma cruzi (strain CL Brener)) (UniProt Q4DSP6); test: Trypanosoma cruzi tyrosyl tRNA synthetase (TcYRS) _High Tyrosine SOP; assay type: functional; conditions: 30 µM; also: in the data most compounds retested in dose-response had high values
# T4 sequence (whole entry): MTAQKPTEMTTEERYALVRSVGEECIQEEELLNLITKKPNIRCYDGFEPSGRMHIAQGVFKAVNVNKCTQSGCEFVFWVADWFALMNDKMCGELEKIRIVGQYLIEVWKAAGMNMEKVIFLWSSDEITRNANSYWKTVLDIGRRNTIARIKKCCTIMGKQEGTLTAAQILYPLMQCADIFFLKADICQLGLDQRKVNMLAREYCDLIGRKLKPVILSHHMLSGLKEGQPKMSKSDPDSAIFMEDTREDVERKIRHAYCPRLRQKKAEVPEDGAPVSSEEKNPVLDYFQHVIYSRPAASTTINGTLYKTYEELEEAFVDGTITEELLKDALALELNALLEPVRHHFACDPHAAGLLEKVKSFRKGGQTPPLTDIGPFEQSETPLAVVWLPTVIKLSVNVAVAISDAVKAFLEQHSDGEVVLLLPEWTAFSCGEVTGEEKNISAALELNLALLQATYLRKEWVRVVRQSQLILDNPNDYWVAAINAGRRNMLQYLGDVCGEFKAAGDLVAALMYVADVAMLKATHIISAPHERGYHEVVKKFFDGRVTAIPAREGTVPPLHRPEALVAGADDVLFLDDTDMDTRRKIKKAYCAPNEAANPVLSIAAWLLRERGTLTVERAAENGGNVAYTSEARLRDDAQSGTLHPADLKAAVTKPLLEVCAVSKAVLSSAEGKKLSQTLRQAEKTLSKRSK
# [8] = target: T4, Tyrosyl-tRNA synthetase, putative (Trypanosoma cruzi (strain CL Brener)); test: Trypanosoma cruzi tyrosyl tRNA synthetase (TcYRS) SOP; assay type: functional; conditions: 30 µM
# [9] = target: Chromo domain-containing protein 1 (Saccharomyces cerevisiae (strain ATCC 204508 / S288c) (Baker's yeast)) (UniProt P32657); test: ScCHD-1 Enzyme Inhibition Assay; assay type: functional; conditions: 30 µM; also: in the data most compounds retested in dose-response had high values
# Chain of Chromo domain-containing protein 1 (Saccharomyces cerevisiae (strain ATCC 204508 / S288c) (Baker's yeast)) (P32657 whole entry, the tested form may be a part): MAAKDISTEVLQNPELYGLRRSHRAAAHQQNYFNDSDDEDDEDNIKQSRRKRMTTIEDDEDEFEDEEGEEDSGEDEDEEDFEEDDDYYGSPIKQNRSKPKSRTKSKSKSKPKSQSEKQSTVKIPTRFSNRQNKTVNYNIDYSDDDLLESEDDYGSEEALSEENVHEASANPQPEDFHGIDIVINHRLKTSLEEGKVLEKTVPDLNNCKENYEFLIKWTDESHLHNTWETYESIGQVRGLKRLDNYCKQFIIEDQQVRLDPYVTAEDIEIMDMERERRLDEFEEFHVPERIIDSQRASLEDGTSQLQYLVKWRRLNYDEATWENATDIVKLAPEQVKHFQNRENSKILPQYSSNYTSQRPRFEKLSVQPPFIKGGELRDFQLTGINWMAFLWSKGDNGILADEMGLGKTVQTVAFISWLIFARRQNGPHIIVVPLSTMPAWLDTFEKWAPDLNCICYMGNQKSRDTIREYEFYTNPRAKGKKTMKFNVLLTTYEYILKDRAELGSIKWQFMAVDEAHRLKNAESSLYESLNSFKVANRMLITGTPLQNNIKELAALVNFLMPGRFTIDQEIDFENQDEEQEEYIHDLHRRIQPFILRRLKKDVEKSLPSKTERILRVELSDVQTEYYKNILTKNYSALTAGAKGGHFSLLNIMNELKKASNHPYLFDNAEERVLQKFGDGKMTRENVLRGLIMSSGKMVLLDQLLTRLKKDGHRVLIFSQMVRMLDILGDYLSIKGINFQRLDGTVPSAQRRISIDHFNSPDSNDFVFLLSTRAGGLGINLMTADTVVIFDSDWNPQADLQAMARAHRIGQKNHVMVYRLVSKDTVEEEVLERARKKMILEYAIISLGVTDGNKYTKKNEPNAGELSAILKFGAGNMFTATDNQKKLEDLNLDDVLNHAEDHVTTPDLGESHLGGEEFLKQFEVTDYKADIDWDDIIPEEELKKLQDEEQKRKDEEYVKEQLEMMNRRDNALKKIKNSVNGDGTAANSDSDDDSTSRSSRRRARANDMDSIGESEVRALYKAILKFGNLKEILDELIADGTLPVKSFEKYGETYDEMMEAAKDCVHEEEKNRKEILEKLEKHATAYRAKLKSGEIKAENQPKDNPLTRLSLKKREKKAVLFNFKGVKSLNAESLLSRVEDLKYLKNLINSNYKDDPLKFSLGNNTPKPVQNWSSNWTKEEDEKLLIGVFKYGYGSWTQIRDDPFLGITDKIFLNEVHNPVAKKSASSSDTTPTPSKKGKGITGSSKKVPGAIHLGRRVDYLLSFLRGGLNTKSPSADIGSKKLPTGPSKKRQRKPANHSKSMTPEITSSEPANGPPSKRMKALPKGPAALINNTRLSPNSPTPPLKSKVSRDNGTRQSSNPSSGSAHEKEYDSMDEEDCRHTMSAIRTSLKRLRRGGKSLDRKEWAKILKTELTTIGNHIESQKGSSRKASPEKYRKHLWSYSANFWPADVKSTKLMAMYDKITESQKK
# Chain of Protein translocase subunit SecA (Escherichia coli (strain K12)) (P10408 whole entry): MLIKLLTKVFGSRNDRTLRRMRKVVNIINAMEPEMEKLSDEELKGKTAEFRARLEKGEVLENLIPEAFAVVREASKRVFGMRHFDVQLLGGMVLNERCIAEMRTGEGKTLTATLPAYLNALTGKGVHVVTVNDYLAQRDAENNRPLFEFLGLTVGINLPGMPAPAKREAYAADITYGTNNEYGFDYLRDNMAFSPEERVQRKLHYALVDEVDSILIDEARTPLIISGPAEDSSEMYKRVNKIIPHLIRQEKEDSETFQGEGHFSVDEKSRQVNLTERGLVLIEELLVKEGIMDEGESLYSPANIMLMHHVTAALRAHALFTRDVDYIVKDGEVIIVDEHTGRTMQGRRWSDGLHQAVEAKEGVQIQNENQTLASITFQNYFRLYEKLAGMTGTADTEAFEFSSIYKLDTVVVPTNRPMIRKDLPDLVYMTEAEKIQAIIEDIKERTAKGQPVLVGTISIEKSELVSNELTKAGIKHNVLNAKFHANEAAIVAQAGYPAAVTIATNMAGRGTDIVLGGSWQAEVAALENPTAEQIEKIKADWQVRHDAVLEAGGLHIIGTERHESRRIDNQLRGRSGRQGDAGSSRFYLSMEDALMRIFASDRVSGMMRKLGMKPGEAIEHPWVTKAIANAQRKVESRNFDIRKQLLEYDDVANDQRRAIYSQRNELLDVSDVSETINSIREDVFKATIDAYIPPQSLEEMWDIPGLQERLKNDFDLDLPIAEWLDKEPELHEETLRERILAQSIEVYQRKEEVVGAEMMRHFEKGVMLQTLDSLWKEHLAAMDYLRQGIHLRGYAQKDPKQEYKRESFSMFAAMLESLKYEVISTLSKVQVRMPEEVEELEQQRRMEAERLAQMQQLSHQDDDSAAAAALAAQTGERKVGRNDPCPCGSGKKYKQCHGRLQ
# Chain of Sialic acid-binding Ig-like lectin 9 (Homo sapiens) (Q9Y336 whole entry): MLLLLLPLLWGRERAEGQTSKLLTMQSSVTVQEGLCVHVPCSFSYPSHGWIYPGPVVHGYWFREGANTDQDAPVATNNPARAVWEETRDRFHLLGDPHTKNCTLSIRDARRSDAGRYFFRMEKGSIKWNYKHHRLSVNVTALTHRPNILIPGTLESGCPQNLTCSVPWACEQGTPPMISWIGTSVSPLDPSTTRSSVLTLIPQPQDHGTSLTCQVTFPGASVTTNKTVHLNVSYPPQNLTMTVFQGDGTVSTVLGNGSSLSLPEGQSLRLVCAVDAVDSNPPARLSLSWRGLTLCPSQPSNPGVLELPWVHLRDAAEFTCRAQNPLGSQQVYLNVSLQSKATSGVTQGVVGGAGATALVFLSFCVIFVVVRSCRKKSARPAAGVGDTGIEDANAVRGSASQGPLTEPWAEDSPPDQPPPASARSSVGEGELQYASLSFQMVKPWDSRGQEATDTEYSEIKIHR
Compound,Percent Effect [1] [%],Percent Effect [2] [%],Percent Effect [3] [%],Percent Effect [4] [%],Percent Effect (Trypanosoma cruzi) [%],Percent Effect [5] [%],Percent Effect [6] [%],Percent Effect (Homo sapiens) [%],Percent Effect [7] [%],Percent Effect [8] [%],Percent Effect [9] [%]
CC(C)c1noc(C(C)N2CCN(CCO)CC2)n1 (stereo unspecified),0.448,21.6,-14.5,-3.22,-3.68,-9.22,12.2,16.1,5.42,6.17,-0.137
Cc1nc(C(=O)N2CCC(Nc3cccnn3)CC2)cs1,-9.75,7.79,-12.2,-10.3,9.11,-5.68,12.7,-1.06,1.91,18.8,-20.4
CC(C)Nc1ncnc2c1CCN(C(=O)Cc1ccccn1)CC2,-6.13,1.33,-12.1,-2.69,-6.48,-10.4,10.3,-12.6,-2.12,-2.56,-11
Cc1nnc2n1CCN(C(=O)COCCOc1ccccc1)C2,-3.64,-21.5,10,1.03,-1.33,4.95,7.89,3.44,5.21,12.7,-1.76
CC(C)c1nccn1CCCNC(=O)c1ccc(N(C)C)nc1,-2.99,8,-4.43,14,3.21,13.5,6.97,13.7,1.64,8.64,-5.17
O=C(CN1CCCC1Cn1cncn1)Nc1cccnc1 (stereo unspecified),-3.94,9.72,-1.95,0.616,-1.26,4.86,16,-11.7,5.26,10.3,-1.86
Cn1cnnc1C1CCCN(C(=O)NCc2cc[nH]n2)C1 (stereo unspecified),-1.36,18.4,-12.9,-7.02,4.01,-2.16,9.05,4.39,6.4,18.5,-8.86
CC(C)N(C)C(=O)C1=NOC2(CCN(C(=O)c3ccc(Cl)cc3)C2)C1 (stereo unspecified),-0.137,5.48,1.89,5.19,-7.54,-1.6,17.6,27.1,8.33,8.64,-3.93
COc1cc(C)nc(N2CCN(C(=O)c3ccc[nH]3)CC2)n1,-5.18,10.8,-2.76,14.9,3.68,-5.21,4.14,17.1,1.48,6.17,-10.1
Cc1ccc(CNC(=O)N2CCCCC2CCNS(C)(=O)=O)cc1 (stereo unspecified),-1.58,2.7,2.59,-1.08,-1.74,-15.2,12.6,23.6,2.65,2.44,-4.89
COc1cccc(CN2CCCCCC2c2cccc(C)c2)c1O (stereo unspecified),-3.46,-2.6,18.9,-5.45,-3.25,-3.23,24,21.6,-5.29,-3.85,-9.17
